Eight molecules from the supplement of paper PMC9117331 can be followed below.

Conditions in all cases: 0.5 µM; time after treatment 48 h; PC9 signalome
Assay [1] deals with PC9. Kind of assay: AKT reporter activity score (signed KS statistic vs DMSO) (signed KS statistic (-1 to 1)); higher = stronger activation of the pathway reporter relative to DMSO.
Assay [2] relates to PC9. Kind of assay: RAR reporter activity score (signed KS statistic vs DMSO) (signed KS statistic (-1 to 1)); higher = stronger activation of the pathway reporter relative to DMSO.
Assay [3] concerns PC9. Kind of assay: PKC reporter activity score (signed KS statistic vs DMSO) (signed KS statistic (-1 to 1)); higher = stronger activation of the pathway reporter relative to DMSO.
The test system of assay [4] is PC9. Kind of assay: PKA reporter activity score (signed KS statistic vs DMSO) (signed KS statistic (-1 to 1)); higher = stronger activation of the pathway reporter relative to DMSO.
The test system of assay [5] is PC9. Kind of assay: p38 reporter activity score (signed KS statistic vs DMSO) (signed KS statistic (-1 to 1)); higher = stronger activation of the pathway reporter relative to DMSO.
Assay [6] deals with PC9. In words: HIF reporter activity score (signed KS statistic vs DMSO) (signed KS statistic (-1 to 1)); higher = stronger activation of the pathway reporter relative to DMSO.
Assay [7] concerns PC9. Kind of assay: ERK reporter activity score (signed KS statistic vs DMSO) (signed KS statistic (-1 to 1)); higher = stronger activation of the pathway reporter relative to DMSO.
The test system of assay [8] is PC9. In words: JNK reporter activity score (signed KS statistic vs DMSO) (signed KS statistic (-1 to 1)); higher = stronger activation of the pathway reporter relative to DMSO.
In assay [9] the test system is PC9. In words: WNT reporter activity score (signed KS statistic vs DMSO) (signed KS statistic (-1 to 1)); higher = stronger activation of the pathway reporter relative to DMSO.
Assay [10] deals with PC9. In words: NFkB reporter activity score (signed KS statistic vs DMSO) (signed KS statistic (-1 to 1)); higher = stronger activation of the pathway reporter relative to DMSO.
For assay [11], the system named is PC9. In words: YAP/TAZ reporter activity score (signed KS statistic vs DMSO) (signed KS statistic (-1 to 1)); higher = stronger activation of the pathway reporter relative to DMSO.

SMILES strings stand for the structures. Where a name gives a salt, the structure may show the parent alone.

On to `C#CCC(Cc1cnc2nc(N)nc(N)c2n1)c1ccc(C(=O)N[C@@H](CCC(=O)O)C(=O)O)cc1` (some centres not stated) [Pralatrexate(Folotyn)], for which the “AKT reporter activity score” value in the assay with PC9 [1] is -0.334. For the same molecule, the “RAR reporter activity score” value with PC9 [2] is 0.231. For the same molecule, the “PKC reporter activity score” value in the assay on PC9 [3] turned out to be 0.0797. For the same molecule, the “PKA reporter activity score” value in the assay with PC9 [4] was -0.237. In the assay on PC9 [5], the “p38 reporter activity score” value is -0.0729. In the assay with PC9 [6], the “HIF reporter activity score” value worked out at 0.149. Further, in the assay on PC9 [7], the “ERK reporter activity score” value was -0.257. In addition, the “JNK reporter activity score” value with PC9 [8] was determined as 0.0731. Besides, the “WNT reporter activity score” value with PC9 [9] was 0.0527. For the same molecule, in the assay with PC9 [10], the “NFkB reporter activity score” value worked out at 0.0639. The “YAP/TAZ reporter activity score” value with PC9 [11] was determined as 0.223.

Take `C=CC(=O)Nc1ccc2ncnc(Nc3cccc(Br)c3)c2c1`: the “p38 reporter activity score” value in the assay with PC9 [5] is -0.268. In addition, the “HIF reporter activity score” value in the assay on PC9 [6] is 0.234. In the assay on PC9 [7], the “ERK reporter activity score” value is -0.724. Also, the “YAP/TAZ reporter activity score” value with PC9 [11] is 0.467.

With `CCn1c(-c2nonc2N)nc2c(C#CC(C)(C)O)ncc(OC[C@H]3CCCNC3)c21`, the “AKT reporter activity score” value with PC9 [1] is -0.513. Further, the “RAR reporter activity score” value in the assay with PC9 [2] was -0.292. Further, in the assay with PC9 [3], the “PKC reporter activity score” value is -0.0561. Also, the “PKA reporter activity score” value with PC9 [4] was 0.119. Besides, in the assay on PC9 [5], the “p38 reporter activity score” value is -0.189. Further, the “HIF reporter activity score” value in the assay on PC9 [6] was -0.224. In the assay with PC9 [7], the “ERK reporter activity score” value is 0.134. The “JNK reporter activity score” value with PC9 [8] turned out to be 0.058. Besides, the “WNT reporter activity score” value in the assay on PC9 [9] was found to be 0.151. For the same molecule, in the assay with PC9 [10], the “NFkB reporter activity score” value is 0.0699. Moreover, in the assay with PC9 [11], the “YAP/TAZ reporter activity score” value was -0.0459.

As for `Cn1cnc2c(F)c(Nc3ccc(Br)cc3Cl)c(C(=O)NOCCO)cc21` [AZD6244 (Selumetinib)], the “AKT reporter activity score” value in the assay on PC9 [1] turned out to be 0.282. For the same molecule, the “RAR reporter activity score” value in the assay on PC9 [2] is -0.154. Besides, in the assay with PC9 [3], the “PKC reporter activity score” value is -0.074. In addition, the “PKA reporter activity score” value with PC9 [4] is -0.0961. The “p38 reporter activity score” value in the assay with PC9 [5] turned out to be 0.0759. Further, the “HIF reporter activity score” value in the assay on PC9 [6] is -0.125. Moreover, the “ERK reporter activity score” value in the assay on PC9 [7] is -0.348. Moreover, in the assay with PC9 [8], the “JNK reporter activity score” value was 0.145. Moreover, the “WNT reporter activity score” value in the assay with PC9 [9] stood at 0.091. Moreover, the “NFkB reporter activity score” value in the assay on PC9 [10] worked out at 0.0644. Further, the “YAP/TAZ reporter activity score” value in the assay on PC9 [11] is 0.164.

Turning to `COc1cccc2c1C(=O)c1c(O)c3c(c(O)c1C2=O)C[C@@](O)(C(C)=O)C[C@@H]3O[C@H]1C[C@H](N)[C@H](O)[C@H](C)O1` [Daunorubicin HCl (Daunomycin HCl)], in the assay on PC9 [5], the “p38 reporter activity score” value is -0.245. The “ERK reporter activity score” value in the assay on PC9 [7] was -0.431. Moreover, the “JNK reporter activity score” value with PC9 [8] is 0.068. The “WNT reporter activity score” value in the assay on PC9 [9] is 0.915. Moreover, the “NFkB reporter activity score” value in the assay with PC9 [10] was 0.693.

`Cc1ccc(C(=O)N(CCCN)[C@@H](c2oc3cc(Cl)ccc3c(=O)c2Cc2ccccc2)C(C)C)cc1`: the “PKC reporter activity score” value in the assay with PC9 [3] was determined as 0.176. In the assay on PC9 [5], the “p38 reporter activity score” value was -0.278. Besides, in the assay with PC9 [6], the “HIF reporter activity score” value stood at 0.473. The “ERK reporter activity score” value in the assay on PC9 [7] is -0.378. Also, in the assay on PC9 [8], the “JNK reporter activity score” value is -0.131. Moreover, the “NFkB reporter activity score” value with PC9 [10] came out at 0.169.

With `COc1ccc(-c2ccc3c(N4CCOC[C@@H]4C)nc(N4CCOC[C@@H]4C)nc3n2)cc1CO`, the “AKT reporter activity score” value in the assay on PC9 [1] is -0.0864. For the same molecule, the “RAR reporter activity score” value in the assay with PC9 [2] is -0.11. For the same molecule, the “PKC reporter activity score” value in the assay on PC9 [3] stood at 0.0766. Moreover, the “p38 reporter activity score” value in the assay with PC9 [5] is -0.297. Further, in the assay with PC9 [6], the “HIF reporter activity score” value is -0.151. Besides, the “ERK reporter activity score” value in the assay on PC9 [7] was -0.211. In addition, the “JNK reporter activity score” value with PC9 [8] is -0.189. For the same molecule, the “WNT reporter activity score” value with PC9 [9] was 0.13. Also, in the assay on PC9 [10], the “NFkB reporter activity score” value stood at 0.178. In addition, the “YAP/TAZ reporter activity score” value in the assay on PC9 [11] came out at 0.166.

For `C[C@@H](Oc1cc(-n2cnc3ccc(CN4CCN(C)CC4)cc32)sc1C(N)=O)c1ccccc1C(F)(F)F`, the “AKT reporter activity score” value in the assay on PC9 [1] is -0.183. Besides, the “RAR reporter activity score” value in the assay on PC9 [2] is 0.399. The “PKA reporter activity score” value in the assay with PC9 [4] amounted to 0.141. Also, in the assay with PC9 [5], the “p38 reporter activity score” value was 0.183. The “HIF reporter activity score” value in the assay on PC9 [6] turned out to be 0.347. In addition, the “ERK reporter activity score” value in the assay on PC9 [7] is -0.139. The “JNK reporter activity score” value with PC9 [8] stood at 0.0494. Moreover, the “WNT reporter activity score” value in the assay on PC9 [9] turned out to be 0.141. In the assay on PC9 [10], the “NFkB reporter activity score” value is 0.0742.
